# Measured values reported in PubChem BioAssay AID1159580 (chemical genetic matrix, 2015).
# Out of some 5,500 compounds screened, about 2,000 (36%) were called active. Inconclusive results (about 18%) are left out. This is one part of the list. Values without a mark were called inactive. No stated cut-off is given here; in the data, active means normalized growth mostly below about 0.91 (no sharp cut-off); inconclusive means no clear call, values can overlap the other calls; inactive means mostly above about 0.92.
# Assay: chemical genetic growth profiling, strain panel (AID 1159580);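 further: tested at 20 µM; growth read once vehicle control cultures reached saturation at 30 °C; 1 = growth at the plate median or of vehicle wells; lower values mean less growth of the strain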
# Conditions: S. cerevisiae deletion strains, growth OD
smiles,measurement,setting,value
COc1cccc(OC)c1OCCNCC1CSc2ccccc2O1 (configuration not stated),normalized growth,"locus YAL040C, strain CLN3, active compounds read low",1.01
same,normalized growth,"locus YDR363W, strain ESC2, active compounds read low",0.936
same,normalized growth,"locus YER002W, strain NOP16, active compounds read low",1.01
same,normalized growth,"locus YJR075W, strain HOC1, active compounds read low",0.985
same,normalized growth,"locus YMR263W, strain SAP30, active compounds read low",0.995
same,normalized growth,"locus YMR307W, strain GAS1, active compounds read low",1.01
same,normalized growth,"locus YNL175C, strain NOP13, active compounds read low",0.986
same,normalized growth,"locus YNL197C, strain WHI3, active compounds read low",1.02
same,normalized growth,"locus YNL224C, strain SQS1, active compounds read low",1
same,normalized growth,"locus YOR083W, strain WHI5 (second series), active compounds read low",0.966
same,normalized growth,"locus YPL241C, strain CIN2, active compounds read low",1
ONC(=Nc1ccccc1Cl)c1ccccc1Cl,normalized growth,"locus YAR019C, strain CDC15, active compounds read low",0.999
same,normalized growth,"locus YBL105C, strain PKC1, active compounds read low",0.987
same,normalized growth,"locus YBR135W, strain CKS1, active compounds read low",0.992
same,normalized growth,"locus YBR136W, strain MEC1, active compounds read low",0.986
same,normalized growth,"locus YBR160W, strain CDC28, active compounds read low",0.993
same,normalized growth,"locus YDL017W, strain CDC7, active compounds read low",0.988
same,normalized growth,"locus YDL028C, strain MPS1, active compounds read low",0.985
same,normalized growth,"locus YDL101C, strain DUN1, active compounds read low",0.993
same,normalized growth,"locus YDL108W, strain KIN28, active compounds read low",0.979
same,normalized growth,"locus YDL132W, strain cdc53, active compounds read low",0.997
same,normalized growth,"locus YDL214C, strain PRR2, active compounds read low",0.824
same,normalized growth,"locus YDR052C, strain DBF4, active compounds read low",0.983
same,normalized growth,"locus YDR054C, strain cdc34, active compounds read low",0.992
same,normalized growth,"locus YDR226W, strain ADK1, active compounds read low",0.987
same,normalized growth,"locus YDR477W, strain SNF1, active compounds read low",0.859
same,normalized growth,"locus YER123W, strain YCK3, active compounds read low",0.688
same,normalized growth,"locus YER133W, strain GLC7, active compounds read low",0.833
same,normalized growth,"locus YFL009W, strain cdc4, active compounds read low",0.999
same,normalized growth,"locus YFL029C, strain CAK1, active compounds read low",0.996
same,normalized growth,"locus YFR003C, strain YPI1, active compounds read low",0.989
same,normalized growth,"locus YFR019W, strain FAB1, active compounds read low",0.714 (active)
same,normalized growth,"locus YFR028C, strain CDC14, active compounds read low",0.997
same,normalized growth,"locus YGR040W, strain KSS1, active compounds read low",0.81
same,normalized growth,"locus YGR052W, strain FMP48, active compounds read low",0.786
same,normalized growth,"locus YGR092W, strain DBF2, active compounds read low",0.839
same,normalized growth,"locus YHR030C, strain SLT2, active compounds read low",0.731 (active)
same,normalized growth,"locus YHR079C, strain IRE1, active compounds read low",0.889
same,normalized growth,"locus YHR082C, strain KSP1, active compounds read low",0.829
same,normalized growth,"locus YHR205W, strain SCH9, active compounds read low",0.875
same,normalized growth,"locus YIL147C, strain SLN1, active compounds read low",0.983
same,normalized growth,"locus YJL095W, strain BCK1, active compounds read low",0.697
same,normalized growth,"locus YJL128C, strain PBS2, active compounds read low",0.95
same,normalized growth,"locus YJL157C, strain FAR1, active compounds read low",0.785
same,normalized growth,"locus YJR016C, strain ILV3, active compounds read low",0.986
same,normalized growth,"locus YJR066W, strain TOR1 (second series), active compounds read low",0.729
same,normalized growth,"locus YJR066W, strain TOR1, active compounds read low",0.769
same,normalized growth,"locus YKL048C, strain ELM1, active compounds read low",0.922
same,normalized growth,"locus YKL067W, strain YNK1, active compounds read low",0.817
same,normalized growth,"locus YKL101W, strain HSL1, active compounds read low",0.854
same,normalized growth,"locus YKL193C, strain SDS22, active compounds read low",1
same,normalized growth,"locus YKL203C, strain TOR2, active compounds read low",0.891
same,normalized growth,"locus YLR113W, strain HOG1, active compounds read low",0.839 (active)
same,normalized growth,"locus YLR133W, strain CKI1, active compounds read low",0.841
same,normalized growth,"locus YLR403W, strain SFP1, active compounds read low",0.832
same,normalized growth,"locus YML070W, strain DAK1, active compounds read low",0.786
same,normalized growth,"locus YMR001C, strain CDC5, active compounds read low",0.996
same,normalized growth,"locus YMR205C, strain PFK2 (second series), active compounds read low",0.83
same,normalized growth,"locus YMR277W, strain FCP1, active compounds read low",1
same,normalized growth,"locus YNL006W, strain LST8, active compounds read low",0.997
same,normalized growth,"locus YNL020C, strain ARK1, active compounds read low",0.809
same,normalized growth,"locus YNL161W, strain CBK1, active compounds read low",0.994
same,normalized growth,"locus YNL183C, strain NPR1, active compounds read low",0.86
same,normalized growth,"locus YNL207W, strain RIO2, active compounds read low",0.99
same,normalized growth,"locus YNL222W, strain SSU72, active compounds read low",0.993
same,normalized growth,"locus YNL307C, strain MCK1 (second series), active compounds read low",0.811
same,normalized growth,"locus YOL078W, strain AVO1, active compounds read low",0.993
same,normalized growth,"locus YOL136C, strain PFK27, active compounds read low",0.806
same,normalized growth,"locus YOR061W, strain CKA2, active compounds read low",0.69
same,normalized growth,"locus YOR119C, strain RIO1, active compounds read low",0.886
same,normalized growth,"locus YOR231W, strain MKK1, active compounds read low",0.836
same,normalized growth,"locus YOR329C, strain SCD5, active compounds read low",0.998
same,normalized growth,"locus YPL031C, strain PHO85, active compounds read low",0.824
same,normalized growth,"locus YPL153C, strain RAD53, active compounds read low",0.777
same,normalized growth,"locus YPL204W, strain HRR25, active compounds read low",0.859
same,normalized growth,"locus YPL209C, strain IPL1, active compounds read low",0.992
same,normalized growth,"locus YPL256C, strain CLN2, active compounds read low",0.904
same,normalized growth,"locus YPR025C, strain CCL1, active compounds read low",0.993
same,normalized growth,"locus YPR106W, strain ISR1, active compounds read low",0.99
same,normalized growth,"locus YPR111W, strain DBF20, active compounds read low",0.994
same,normalized growth,"strain NNK1, active compounds read low",0.992
same,normalized growth,"strain TSCII, active compounds read low",0.991
